High-throughput results: PubChem, National Center for Advancing Translational Sciences (NCATS)
JMJD2A Tudor inh: inhibitors of human JMJD2A Tudor domain | O75164 | AlphaScreen JMJD2A-Tudor / H3K4me3 peptide binding | Potency, µM (doses to about 114 µM), for the others: at the top dose activity change, negative = inhibition, actives largely listed as inhibitors | hit rate 4.4% among 390,000; note: potency is the fitted concentration of half-maximal effect; % is set by controls: 0 for no effect and ±100 for the full control effect; nearly all actives have a fitted effect of over 50% in size
GCN5L2 inh: GCN5L2 (KAT2A) acetyltransferase inhibition; Q92830; GCN5L2 HAT assay, ThioGlo1 CoA-SH fluorescence; Potency, µM (highest dose often 58.9 µM), for inactives: at the top dose activity change, negative = inhibition, hits mostly inhibitors; hit rate 0.21% among 390,000; AID 504327; note: potency is the fitted concentration of half-maximal effect; % is set by controls: 0 for no effect and ±100 for the full control effect
Target sequence (Q92830 whole entry, looked up): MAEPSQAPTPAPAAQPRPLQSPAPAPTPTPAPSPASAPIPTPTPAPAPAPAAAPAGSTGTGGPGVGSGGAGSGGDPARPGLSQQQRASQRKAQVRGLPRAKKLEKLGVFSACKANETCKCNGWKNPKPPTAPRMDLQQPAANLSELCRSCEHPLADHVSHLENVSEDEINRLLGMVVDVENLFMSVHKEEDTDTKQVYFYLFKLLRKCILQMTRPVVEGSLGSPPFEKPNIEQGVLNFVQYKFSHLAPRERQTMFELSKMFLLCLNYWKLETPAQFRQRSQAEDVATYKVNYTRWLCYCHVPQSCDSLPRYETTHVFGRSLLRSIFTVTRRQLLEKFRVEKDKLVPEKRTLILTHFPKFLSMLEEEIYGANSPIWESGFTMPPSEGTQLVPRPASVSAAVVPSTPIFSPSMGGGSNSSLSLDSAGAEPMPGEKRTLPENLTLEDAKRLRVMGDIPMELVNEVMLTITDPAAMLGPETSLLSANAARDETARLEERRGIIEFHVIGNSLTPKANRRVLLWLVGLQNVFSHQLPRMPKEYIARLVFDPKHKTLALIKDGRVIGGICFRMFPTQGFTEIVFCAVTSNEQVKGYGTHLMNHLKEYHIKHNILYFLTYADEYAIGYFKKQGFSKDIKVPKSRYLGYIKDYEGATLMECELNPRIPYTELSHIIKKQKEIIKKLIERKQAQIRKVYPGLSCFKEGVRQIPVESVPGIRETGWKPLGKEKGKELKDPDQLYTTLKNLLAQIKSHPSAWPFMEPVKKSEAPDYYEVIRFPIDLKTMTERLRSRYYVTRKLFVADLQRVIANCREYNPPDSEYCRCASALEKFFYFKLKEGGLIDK
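Compounds, pin-transferred from DMSO stocks, meet 20nM GCN5L2 for 15 min before the reaction begins with H3(1-25) peptide (75uM) and acetyl-CoA (70uM). Thiol-reactive ThioGlo1 reports CoA release over 20 min at room temperature.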
PI5P4K alpha inh: inhibitors of human PI5P4K alpha; P48426; PI5P4Kalpha enzyme, ADP-Glo luminescence, 60 min; stronger effect = lower value; max response, %; hit rate 1.2% among 330,000; AID 652105; active = max response of -50% or lower; inconclusive = between -30% and -50%; inactive = -30% or higher; note: value at the top dose of about 77 µM; % is set by controls: 0 for no effect and ±100 for the full control effect
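Enzyme plus substrate dispensed, test compounds pinned in, then ATP (5 microM final) added. After 60 min at RT, ADP-Glo reagent 1 for 45 min and reagent 2 for 30 min preceded luminescence imaging.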
PLK1 PBD inh: blocks phosphopeptide binding to human PLK1 polo-box domain | P53350 | Plk1 PBD binding of FITC phosphopeptide, fluorescence polarization | Potency, µM, for the others: max response, negative = inhibition, hits mostly inhibitors | hit rate 2.8% among 360,000; note: potency is the fitted concentration of half-maximal effect; series mostly up to about 57 µM; % is set by controls: 0 for no effect and ±100 for the full control effect; nearly all actives have a fitted effect of over 65% in size
HP1b chromo inh: HP1-beta chromodomain-methylated histone interaction inhibition; AlphaScreen HP1-beta / biotin-H3K9me3 peptide binding; AID 540317; hit rate 0.56% among 390,000; Potency, µM (titrated, usually from 114 µM), without a hit: top-dose activity change, negative = inhibition, actives largely listed as inhibitors; note: potency is the fitted concentration of half-maximal effect; nearly all actives have a fitted effect of over 70% in size
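AlphaScreen: HP1-beta (50 nM) preformed 30 min with biotin-H3(1-18)K9me3 peptide (50 nM) in PBS pH 7.4, 0.01% Tween-20. Compound added for 30 min at RT, then streptavidin donor/nickel chelate acceptor beads (10 ug/mL) for 30 min.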
BAZ2B block: BAZ2B (human) inhibition. Q9UIF8. AlphaScreen BAZ2B-H3K14Ac peptide displacement. Potency, µM (doses to about 114 µM), for inactives: at the top dose activity change, negative = inhibition, usual class: inhibitors. hit rate 4.4% among 360,000. AID 504333; note: potency is the fitted concentration of half-maximal effect; % is set by controls: 0 for no effect and ±100 for the full control effect; nearly all actives have a fitted effect of over 60% in size
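BAZ2B (50 nM) with biotin-H3(5-23)K14Ac peptide (50 nM) in PBS pH 7.4, 0.01% Tween-20, preformed 30 min, then compound 30 min at room temperature; top concentration 110uM. AlphaScreen streptavidin donor/nickel chelate acceptor beads (10 ug/mL final), 20 min dark, signal read.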
Numbers without * were called inactive; ? = inconclusive; . = not tested or not shown; [ ] = dose if it differs, or a comment. Rows were chosen to be rich in hits. Some 7% of all compounds tested hit in one or more screens of this group. Unless noted, calls come from the whole dose curve; as a rule, active = well fitted curve in the direction sought with a large enough effect; inconclusive = small, poorly fitted or top-dose-only effect, or another doubt; inactive = no such curve, though single readings can be large; an effect the other way counts as inactive or inconclusive.

SMILES	JMJD2A Tudor inh	GCN5L2 inh	PI5P4K alpha inh	PLK1 PBD inh	HP1b chromo inh	BAZ2B block
COc1ccc(-c2nc3c4ccccc4n(CC(=O)N4CCN(c5ccccc5F)CC4)c(=O)n3n2)cc1	-7.5%	-4.5%	.	.	15.4%	-3.3%
O=C(CCNS(=O)(=O)c1ccc(Br)cc1)NCc1ccc(Cl)cc1	?	-3.7%	-15.0	26.7µM*	19.5%	-3.6%
O=c1oc2ccccc2c(O)c1Cc1cc(Cl)c2cccnc2c1O	-35.9%	-8.5%	?	?	25.0%	31.6µM*
CN(C)CCCN(C(=O)c1ccc2c(c1)CCCC2)c1nc2ccc(Cl)cc2s1	39.8µM*	6.0%	-2.4	-11.0%	-38.5%	?
Nc1ccc(Nc2ccccc2)c(S(=O)(=O)O)c1	?	-17.5%	-25.4	-28.4%	-2.4%[57 µM]	56.2µM*
Cc1cc(S(=O)(=O)Nc2ccc(N(C)C)cc2)c(C)s1	50.1µM*	-3.9%	.	0.5%	-18.2%	44.7µM*
O=C1NC(=S)S/C1=C/c1ccc(OC(=O)c2ccco2)cc1	?	-24.2%	-61.9*	?	-7.2%	79.4µM*
CCOc1ccc2ncc(S(=O)(=O)c3ccccc3)c(N3CCN(c4ccccc4)CC3)c2c1	?	.	8.8	-9.1%	-15.2%	.
CCCc1ccc(C(O)c2ncc(-c3ccccc3C)[nH]2)cc1 (stereo not drawn)	.	.	-2.1	-1.9%	.	.
CCCN1C(=O)/C(=C2\SC(N3CCCCC3)=NC2=O)c2ccccc21	39.8µM*	-7.5%	2.1	-9.1%	-70.3%	15.8µM*
O=C(CN1CCc2ccccc2C1)Nc1ccc(F)cc1	6.0%	0.7%	-3.8	4.2%	33.4%	1.9%
CC(=O)c1c(C)[nH]c(C(=O)OCC(=O)Nc2ccc(Cl)c(S(=O)(=O)N(C)C)c2)c1C	-25.2%	-2.3%	1.5	-5.4%	23.3%	70.8µM*
O=C(C1CCCN(Cc2ccc3c(c2)OCO3)C1)N1CCCC1 (stereo not drawn)	39.8µM*	-1.6%	-5.8	2.7%	?	56.2µM*
O=C(c1ccncc1)c1ccc(N2CCN(C3CC(=O)N(Cc4cccs4)C3=O)CC2)cc1 (stereo not drawn)	-16.8%	-6.4%	-5.7	-0.4%	40.9%	-17.1%
Cc1cc(NC(=O)CSc2nnc(Cc3cccn3C)n2CCc2ccccc2)no1	-23.4%	-8.4%	-2.9	0.0%	-6.8%	?
CC1(C)CC(=O)C(CC(=O)NC(=O)NCc2ccccc2)=C(O)C1	-11.0%	-4.9%	.	-0.6%	31.8%	4.0%
O=C1N(c2ccccc2)CCN1c1ccccc1	-1.4%	-4.7%	6.2	-11.2%	23.9%	9.8%
Cc1cc(Cl)ccc1OCCCC(=O)NNC(=O)c1ccccc1O	-12.0%	-0.5%	-3.7	2.0%	81.4%	4.9%
CC(=O)Nc1ccc(S(=O)(=O)NC(CC(=O)N(C)Cc2ccccc2)C(C)C)cc1 (stereo not drawn)	?	-1.4%	-53.2*	3.36µM*	-7.6%	12.1%
CCCC(=O)N1CCC1(C)C(=O)Nc1scc(C)c1C#N (stereo not drawn)	.	.	-21.3	-10.1%	.	.
CCOC(=O)c1c(C)oc2c1c(CN1CCN(CCO)CC1)c(O)c1ccccc12	?	-6.5%	-97.8*	1.68µM*	?	.
COc1ccc(-c2csc(Nc3ccccn3)n2)cc1OC	?	-18.5%	-1.0	-12.0%	-24.6%	44.7µM*
CCN(CC)CCn1c2c(c(SCC(=O)Nc3ccc4c(c3)OCCO4)nc1=O)CCCC2	-12.4%	-14.3%	0.8	0.2%	17.1%	-2.3%
CCc1ccc(S(=O)(=O)ON2C(=O)c3ccccc3C2=O)cc1	50.1µM*	-5.3%	-23.4	8.44µM*	35.5µM*	?
CCNc1nc(NCC)nc(N(C)N)n1	28.2µM*	-6.7%	3.9	-7.3%	50.3%	25.1µM*
CCNC(=S)N1CCN=C1Nc1nc(C)cc(C)n1	-4.6%	-13.3%	-4.3	2.6%	23.2%	2.8%
O=C(C1CCCN(c2ncnc3c2nc2n3CCCCC2)C1)N1CCN(c2ccc(F)cc2)CC1 (stereo not drawn)	?	-14.8%	-6.1	26.7µM*	-16.2%	-29.2%
